The record followed here is PubChem BioAssay (EPA / NIEHS).

Results filed as inconclusive are left out. Active and inactive are the calls of the source. Rule for the calls: active = hit-call score of the fitted dose curve at least 0.9, where 1 is the maximum; inconclusive = response in the unintended direction; inactive = score below 0.9.

The first assay deals with Nucleoli Translocation, AR (gene 367) (UniProt P10275). The assay is described as follows: UPITT_HCI_U2OS_AR_TIF2_Nucleoli_Antagonist: University of Pittsburgh U2OS Androgen Receptor-Transcriptional Intermediary Factor 2 (AR-TIF2) Antagonism High Content Imaging Assay for Nucleoli Translocation (AID 2283997). Summed up: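 Compounds are added at 20 uM final concentration in 0.2% DMSO to U2OS cells carrying AR-RFP and TIF2-GFP fusions. Nucleolar AR-RFP fluorescence is then quantified by automated imaging. Antagonism is fitted positively against DHT baseline.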
Sequence of Nucleoli Translocation, AR (gene 367) (P10275 whole entry, looked up, the tested form may be a part): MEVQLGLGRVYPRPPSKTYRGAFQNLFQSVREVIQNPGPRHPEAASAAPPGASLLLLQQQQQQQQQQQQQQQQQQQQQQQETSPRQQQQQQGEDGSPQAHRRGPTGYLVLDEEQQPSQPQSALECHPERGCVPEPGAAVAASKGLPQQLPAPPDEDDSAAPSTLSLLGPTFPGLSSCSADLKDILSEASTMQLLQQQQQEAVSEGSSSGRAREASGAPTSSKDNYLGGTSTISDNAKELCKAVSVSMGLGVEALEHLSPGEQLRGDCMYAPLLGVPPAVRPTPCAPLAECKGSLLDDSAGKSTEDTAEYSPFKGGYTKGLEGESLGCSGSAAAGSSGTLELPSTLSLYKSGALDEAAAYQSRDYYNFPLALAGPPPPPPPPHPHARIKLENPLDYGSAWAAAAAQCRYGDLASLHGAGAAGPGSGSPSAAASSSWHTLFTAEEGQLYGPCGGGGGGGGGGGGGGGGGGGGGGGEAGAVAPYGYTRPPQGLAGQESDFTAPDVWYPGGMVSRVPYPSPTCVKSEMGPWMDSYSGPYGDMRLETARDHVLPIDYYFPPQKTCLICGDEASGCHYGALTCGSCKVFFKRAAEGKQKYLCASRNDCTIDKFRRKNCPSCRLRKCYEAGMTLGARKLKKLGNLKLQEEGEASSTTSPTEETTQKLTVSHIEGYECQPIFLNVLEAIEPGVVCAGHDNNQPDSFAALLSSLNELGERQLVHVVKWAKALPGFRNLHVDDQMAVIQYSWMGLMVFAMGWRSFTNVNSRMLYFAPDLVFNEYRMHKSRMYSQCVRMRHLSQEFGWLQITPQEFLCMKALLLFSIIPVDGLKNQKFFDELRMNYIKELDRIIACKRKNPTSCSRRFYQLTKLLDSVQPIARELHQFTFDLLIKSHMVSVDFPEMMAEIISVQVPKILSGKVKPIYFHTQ
As to `CCCCCCC(C)OC(=O)CCCCC(=O)OC(C)CCCCCC` (stereo not drawn), the outcome was inactive. As for `CN(C)Cc1ccccc1O`, the compound was classed as inactive.

For the compound `CNC(=S)NC`, the result was inactive. As to `CCCCCCOC(=O)c1ccccc1O`, the compound was called inactive. Take `[Co]`: the result was inactive.

For the next assay the target is unchanged. Description: UPITT_HCI_U2OS_AR_TIF2_Nucleoli_Agonist: University of Pittsburgh U2OS Androgen Receptor-Transcriptional Intermediary Factor 2 (AR-TIF2) Agonism High Content Imaging Assay for Nucleoli Translocation (AID 2283998). In short, it runs like this:
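Cells express human AR fused to red fluorescent protein and TIF2 fused to GFP. Red fluorescence in the nucleolar region was quantified by high-content imaging and fitted as gain-of-signal against a DMSO baseline. Compounds were tested at 0.195 to 50 uM final (0.5% DMSO).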
As to `CN(C)Cc1ccccc1O`, the compound was classed as inactive. `CCCCCCOC(=O)c1ccccc1O`: the compound was called inactive.

For the compound `[Co]`, the result was inactive.
